This is part of a sample that, as a whole, favours compounds with a hit. Of some 79,000 tested, about 15% had one in any assay. Calls of active or inactive are those of the source. No stated cut-off is given here; in the data, active means growth inhibition above about 70%; inactive means the rest.
What was measured:
[1] = NCI Yeast Anticancer Drug Screen. Data for the rad52 strain (AID 147);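 further: 0% = growth of vehicle-treated control cultures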; settings: S. cerevisiae rad52 mutant growth inhibition, stronger effect = higher value
Procedure, shortened: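 Compounds are applied to a genetically defined yeast strain lacking normal DNA damage repair, and inhibition of growth is expressed relative to cultures given vehicle only.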

[2] = NCI Yeast Anticancer Drug Screen. Data for the wt1 strain (AID 149);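 further: 0% = growth of vehicle-treated wt1 cultures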; settings: S. cerevisiae wt1 strain (SPY 50644) growth inhibition, stronger effect = higher value
Procedure, shortened: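 Readout: yeast growth inhibition, normalised to vehicle controls, in the wt1 strain exposed to test compounds.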

[3] = NCI Yeast Anticancer Drug Screen. Data for the rad50EPP+ strain (AID 151);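 further: 0% = growth of vehicle-treated control cultures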; settings: S. cerevisiae rad50 mutant strain, stronger effect = higher value
Procedure, shortened: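 Compounds were applied to the rad50EPP+ yeast strain, which bears a defined DNA repair alteration, and growth inhibition was determined relative to vehicle-treated cultures.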

[4] = NCI Yeast Anticancer Drug Screen. Data for the mgt1 strain (AID 153); settings: S. cerevisiae mgt1 mutant growth inhibition, stronger effect = higher value
Procedure, shortened: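 Strain: mgt1 yeast, one of a set carrying defined DNA damage repair or cell cycle control alterations. Compound-treated growth compared with vehicle.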

[5] = NCI Yeast Anticancer Drug Screen. Data for the rad50 strain (AID 155);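 further: 0% = growth of vehicle-only cultures of the same strain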; settings: S. cerevisiae rad50 strain growth inhibition, stronger effect = higher value
Procedure, shortened: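 Compounds were tested on a yeast strain with an engineered DNA damage repair alteration; the reported value is growth inhibition normalised to vehicle treatment.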

[6] = NCI Yeast Anticancer Drug Screen. Data for the mec2-1 strain (AID 157); settings: S. cerevisiae mec2-1 strain, stronger effect = higher value
Procedure, shortened: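 Strain: mec2-1 (DNA repair/cell cycle alteration). Compound exposure, then growth measured; inhibition expressed relative to vehicle.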

[7] = NCI Yeast Anticancer Drug Screen. Data for the rad14 strain (AID 159);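 further: 0% = growth of vehicle-treated control cultures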; settings: S. cerevisiae rad14 strain growth inhibition, stronger effect = higher value
Procedure, shortened: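 Compound-treated yeast with a defined DNA-repair lesion; growth inhibition normalised to vehicle-treated cultures.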

[8] = NCI Yeast Anticancer Drug Screen. Data for the sgs1 mgt1 strain (AID 161);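 further: 0% = growth of cultures given vehicle only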; settings: S. cerevisiae sgs1 mgt1 strain, stronger effect = higher value
Procedure, shortened: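 Read-out: growth inhibition vs vehicle controls. Cells: mutant yeast strain deficient in DNA damage repair.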

[9] = NCI Yeast Anticancer Drug Screen. Data for the CLN2oe strain (AID 163);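 further: 0% = growth of vehicle-only control cultures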; settings: S. cerevisiae CLN2oe strain, stronger effect = higher value
Procedure, shortened: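 Growth of a genetically modified yeast strain is measured after compound exposure and compared with cultures given vehicle alone.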

[10] = NCI Yeast Anticancer Drug Screen. Data for the cln2 rad14 strain (AID 165);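 further: 0% = growth equal to vehicle treated cultures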; settings: S. cerevisiae cln2 rad14 strain, stronger effect = higher value
Procedure, shortened: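 Compounds are applied to the cln2 rad14 yeast strain, and growth is then compared with that of vehicle-treated cultures to give inhibition.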

[11] = NCI Yeast Anticancer Drug Screen. Data for the bub3 strain (AID 167); settings: S. cerevisiae bub3 mutant strain, stronger effect = higher value
Procedure, shortened: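 Growth of a checkpoint-deficient yeast mutant is measured after compound exposure. Values represent inhibition relative to vehicle.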

[12] = NCI Yeast Anticancer Drug Screen. Data for the wt2 strain (AID 169);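 further: 0% = growth of vehicle-treated yeast cultures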; settings: S. cerevisiae wt2 strain growth inhibition, stronger effect = higher value
Procedure, shortened: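 This strain belongs to a panel of yeast strains with defined genetic alterations in DNA damage repair or cell cycle control. Compounds are applied, and growth inhibition is measured against vehicle-treated cultures.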

[13] = NCI Yeast Anticancer Drug Screen. Data for the mlh1 strain (AID 171);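 further: 0% = growth of vehicle-treated control cultures of the same strain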; settings: S. cerevisiae mlh1 strain growth inhibition, stronger effect = higher value
Procedure, shortened: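 Growth of the mutant yeast strain after compound exposure, expressed as inhibition relative to vehicle-only controls.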

[14] = NCI Yeast Anticancer Drug Screen. Data for the sgs1 strain (AID 173);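 further: 0% = growth of vehicle-only control cultures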; settings: S. cerevisiae sgs1 mutant, stronger effect = higher value
Procedure, shortened: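 Growth of a yeast strain bearing a defined genetic alteration is measured after compound treatment. Inhibition is expressed relative to vehicle-only controls.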

[15] = NCI Yeast Anticancer Drug Screen. Data for the mlh1 rad18 strain (AID 175); settings: S. cerevisiae mlh1 rad18 strain growth inhibition, stronger effect = higher value
Procedure, shortened: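 Read-out is yeast growth inhibition, calculated against vehicle-only controls. The compound was applied to a strain engineered with DNA damage repair alterations.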

[16] = NCI Yeast Anticancer Drug Screen. Data for the rad18 strain (AID 177); settings: S. cerevisiae rad18 mutant growth inhibition, stronger effect = higher value
Procedure, shortened: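 Growth of the mutant yeast strain after compound exposure, normalised to vehicle-only cultures.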

[17] = at 5.0 µM (retest, dose inferred, filed as 0.5)
[18] = at 50.0 µM (retest, dose inferred, filed as 5.0)

Measured: growth inhibition

N#Cc1nc(Nc2ccc(Cl)cc2)sc1N
active: [1]; at 100.0 µM 80% | [2]; at 100.0 µM 73% | [4]; at 33.0 µM 80% | [4]; at 100.0 µM 94% | [5]; at 50.0 µM 89.2% | [7]; at 100.0 µM 91% | [8]; at 50.0 µM 76.2% | [10]; [18] 92% | [10]; at 50.0 µM 84.6% | [11]; [18] 70% | [11]; at 50.0 µM 86% | [11]; at 100.0 µM 94% | [12]; at 33.0 µM 81% | [12]; at 100.0 µM 84% | [13]; at 100.0 µM 94% | [16]; at 100.0 µM 91%
inactive: [1]; at 1.2 µM -33% | [1]; at 3.7 µM -29% | [1]; at 11.0 µM -25% | [1]; at 33.0 µM 32% | [2]; at 1.2 µM -6% | [2]; at 3.7 µM -4% | [2]; at 11.0 µM -16% | [2]; at 33.0 µM 41% | [3]; at 1.2 µM -36% | [3]; at 3.7 µM -27% | [3]; at 11.0 µM -17% | [3]; at 33.0 µM -1% | [3]; at 100.0 µM 36% | [4]; at 1.2 µM -6% | [4]; at 3.7 µM -10% | [4]; at 11.0 µM 1% | [5]; at 1.2 µM -4% | [5]; at 3.7 µM -9% | [5]; [17] 18% | [5]; at 11.0 µM -1% | [5]; at 33.0 µM 27% | [5]; [18] -8% | [5]; at 100.0 µM 61% | [6]; at 1.2 µM -37% | [6]; at 3.7 µM -8% | [6]; [17] 8% | [6]; at 11.0 µM -15% | [6]; at 33.0 µM 19% | [6]; [18] 53% | [6]; at 50.0 µM 36.1% | [6]; at 100.0 µM 42% | [7]; at 1.2 µM -31% | [7]; at 3.7 µM -19% | [7]; at 11.0 µM -16% | [7]; at 33.0 µM 34% | [8]; [17] 9% | [8]; [18] 30% | [9]; at 1.2 µM 25% | [9]; at 3.7 µM 20% | [9]; at 11.0 µM 27% | [9]; at 33.0 µM 58% | [9]; at 100.0 µM 44% | [10]; [17] 39% | [11]; at 1.2 µM 18% | [11]; at 3.7 µM 23% | [11]; [17] 10% | [11]; at 11.0 µM 17% | [11]; at 33.0 µM 32% | [12]; at 1.2 µM -20% | [12]; at 3.7 µM -36% | [12]; at 11.0 µM -20% | [13]; at 1.2 µM 1% | [13]; at 3.7 µM 27% | [13]; at 11.0 µM 21% | [13]; at 33.0 µM 64% | [14]; at 1.2 µM -20% | [14]; at 3.7 µM -13% | [14]; at 11.0 µM -2% | [14]; at 33.0 µM -1% | [14]; at 100.0 µM 40% | [15]; [17] -29% | [15]; [18] -24% | [15]; at 50.0 µM 49.9% | [16]; at 1.2 µM -17% | [16]; at 3.7 µM -17% | [16]; at 11.0 µM -3% | [16]; at 33.0 µM 44%

— PubChem BioAssay (NCI)
